The list is not random: actives were taken first. Their share in the collection is about 5.4%.
SMARCA2 activ: SMARCA2 (BRM) function activators, primary screen, cell-based, luminescence, high throughput; MG213 cells, MMTV-luciferase reporter, dexamethasone, overnight; activation, % at 9.1 µM; actives 1% (n = 370,000); AID 652017, 2013; in the data active means activation above about 7.8%
ALR inh: inhibitors of human ALR sulfhydryl oxidase, primary screen, biochemical, H2O2 detection, HRP-luminol luminescence, single point; purified ALR, DTT oxidation; actives 3.8% (n = 290,000); AID 485317, 2010; inhibition, % (test concentration not listed); FAD-linked sulfhydryl oxidase ALR (Homo sapiens), P55789;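 active means mean replicate inhibition above about 79%, with every replicate also reaching it, limit read from the data; inconclusive means only one of the two criteria met; inactive means mean below limit and not every replicate reaching it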
Target sequence (P55789 whole entry, looked up): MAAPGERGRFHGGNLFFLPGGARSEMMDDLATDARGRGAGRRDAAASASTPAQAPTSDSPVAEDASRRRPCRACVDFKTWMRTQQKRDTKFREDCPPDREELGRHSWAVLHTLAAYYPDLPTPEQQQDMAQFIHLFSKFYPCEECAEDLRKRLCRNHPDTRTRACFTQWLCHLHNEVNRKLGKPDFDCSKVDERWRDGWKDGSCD
MIN6 prolif: inducers of MIN6 beta-cell proliferation, primary screen, ATP luminescence, uHTS; MIN6 cells proliferation, ATPlite luminescence, 48 h; cells starved in 0.2% serum; 100% = growth in 10% serum; proliferation, % at 10 µM; actives 0.29% (n = 330,000);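 active means compounds whose signal lies at least 3.5 SD above the mean of all wells on their plate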
Granule exo inh: LAMP-1 surface exposure blockers, TALL-104 cells – cell-based, flow cytometry, MLPCN library, primary screen | TALL-104 LAMP-1 surface exposure; cells stimulated with thapsigargin and PMA | inhibition, % at 10 µM | actives 0.66% (n = 360,000) | AID 651702, 2012;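 active means inhibition above about 55%, limit read from the data; inconclusive means no clear call, values can overlap the other calls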
PfM18AAP inh: PfM18AAP inhibitors, malaria aminopeptidase, primary screen, biochemical, QFRET, recombinant enzyme. M18 aspartyl aminopeptidase (Plasmodium falciparum 3D7). H-Glu-NHMec fluorogenic cleavage. inhibition, % at 7.35 µM. actives 1.2% (n = 290,000);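 active means inhibition above the campaign mean inhibition over all tested compounds plus 3 SD, cut at about 28% in these data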
JMJD2C inh: inhibitors of GASC-1 histone demethylase, primary screen, biochemical, fluorescence, DELFIA europium; Lysine-specific demethylase 4C (Homo sapiens), Q9H3R0; GST-JMJD2C(1-420) H3K9me3 demethylation; inhibition, % at 2.35 µM; actives 0.069% (n = 330,000);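 active means more than half of a compound's replicate wells show inhibition beyond 50%, single wells judged on their own value; inconclusive means some, but no more than half, of replicates pass 50% inhibition; inactive means no replicate passes 50% inhibition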;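 further: signal counts dimethyl H3K9 product captured on neutravidin plate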
Target sequence (Q9H3R0 1-420 limits assumed): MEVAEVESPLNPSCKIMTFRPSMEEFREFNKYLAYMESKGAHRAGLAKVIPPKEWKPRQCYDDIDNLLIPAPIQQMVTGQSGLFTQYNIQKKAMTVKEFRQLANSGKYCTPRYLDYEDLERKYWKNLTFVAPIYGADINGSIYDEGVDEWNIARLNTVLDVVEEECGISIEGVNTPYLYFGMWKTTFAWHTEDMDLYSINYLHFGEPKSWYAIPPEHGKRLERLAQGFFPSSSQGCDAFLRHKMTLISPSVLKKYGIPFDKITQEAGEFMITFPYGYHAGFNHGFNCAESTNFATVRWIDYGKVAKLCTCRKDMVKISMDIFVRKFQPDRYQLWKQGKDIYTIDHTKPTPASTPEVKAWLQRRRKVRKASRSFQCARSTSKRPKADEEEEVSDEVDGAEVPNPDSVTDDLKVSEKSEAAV
Each line names hits and unclear results; the compound was inactive in the other large screens.

Cn1nccc1C(=O)N/N=C/c1c(O)ccc2ccccc12	PfM18AAP inh 28
CC(=O)N1CCN(C(=O)CSc2nc3cccnc3n2C)CC1	none (no result: ALR inh, MIN6 prolif, Granule exo inh, PfM18AAP inh, JMJD2C inh)
S=C(Nc1cccc(Br)c1)OC1CCC12CCC(c1ccccc1)CC2 (configuration not stated)	none (no result: ALR inh, MIN6 prolif, Granule exo inh, PfM18AAP inh, JMJD2C inh)
CCOC(=O)N1CCN(C(=O)C[C@H]2C[C@@]3(C(=O)OC)C(=C[C@H](C(C)(C)C)O[C@@H]3C)N(CCc3ccc(OC)c(OC)c3)C2=O)CC1	none (no result: ALR inh, MIN6 prolif, Granule exo inh, PfM18AAP inh, JMJD2C inh)
Cc1ccc(NC(=O)C2CCCN2S(=O)(=O)c2cccnc2)c(C)c1 (configuration not stated)	none (no result: ALR inh, MIN6 prolif, Granule exo inh, PfM18AAP inh, JMJD2C inh)
COc1ccc(Cl)cc1NC(=O)c1noc2c1CCCC2	MIN6 prolif 7.6
CCN(CC)CCn1c(=S)[nH]c2ccc(Cl)cc2c1=O	ALR inh 89
COC(=O)[C@]12C[C@H](CC(=O)NCCCN3CCCC3=O)C(=O)N(CCc3ccc(OC)c(OC)c3)C1=C[C@H](C(C)C)O[C@@H]2C1CC1	none (no result: ALR inh, MIN6 prolif, Granule exo inh, PfM18AAP inh, JMJD2C inh)
Cc1nc(SCC(=O)c2ccc(F)cc2)c([N+](=O)[O-])[nH]1	ALR inh 93
Cc1ccc(Nc2c(-c3ccc(N4CCOCC4)cc3)nc3ncccn23)cc1	none
CC(C)=CCN1C(=O)[C@]2(OCCC=C[C@H]2C)c2c(Br)cccc21	none (no result: ALR inh, MIN6 prolif, Granule exo inh, PfM18AAP inh, JMJD2C inh)
CCCCNc1cccc2c1S(=O)(=O)N[C@H](C)CO2	none (no result: ALR inh, MIN6 prolif, Granule exo inh, PfM18AAP inh, JMJD2C inh)
COc1cccc(-c2nc(CS(=O)(=O)CC(=O)Nc3ccccc3Br)c(C)o2)c1	ALR inh 94
O=C(CSc1ccccc1)N1CCN(c2ccccn2)CC1	none (no result: ALR inh)
O=C(CCC1N=C2c3ccccc3N=C(SCc3cccc(Cl)c3)N2C1=O)NCc1ccco1 (configuration not stated)	none
C=C(C)Cn1c(N)cc(=O)nc1SCC(=O)Nc1cccc(C(F)(F)F)c1	ALR inh 97
C/C=C(\C)C(=O)OC1[C@H](OC(C)=O)C2(CO)C(CC1(C)C)C1=CCC3C4(C)CCC(O[C@@H]5O[C@H](C(=O)O)[C@@H](O[C@@H]6O[C@H](CO)[C@@H](O)[C@H](O)[C@H]6O)[C@H](O)[C@H]5O[C@H]5O[C@H](CO)[C@@H](O)[C@H](O)[C@H]5O)[C@](C)(CO)C4CCC3(C)[C@]1(C)C[C@H]2O (some centres not stated)	Granule exo inh 71 (no result: SMARCA2 activ, ALR inh, MIN6 prolif, PfM18AAP inh, JMJD2C inh)
CC(=O)Nc1ccc(S(=O)(=O)N2CCN=C2SCc2ccc(F)cc2)cc1	none
CCOc1cccc(/C=N/N=C/c2cccc(OCC)c2O)c1O	none (no result: ALR inh)
CCOc1ccc(C2CC=C(C(=O)O)CN2S(=O)(=O)c2ccc(C)cc2)cc1 (configuration not stated)	none (no result: ALR inh, MIN6 prolif, Granule exo inh, PfM18AAP inh, JMJD2C inh)
CCC(C)NC(=O)CSc1ccc(Cl)cc1 (configuration not stated)	none
Nc1c(C(=O)N2CCN(c3ccccc3)CC2)nnn1Cc1ccc(Cl)cc1	none (no result: ALR inh, MIN6 prolif, Granule exo inh, PfM18AAP inh, JMJD2C inh)
CC[C@@H](OP(=O)(O)[C@@H](C)N)C(=O)O	none (no result: ALR inh, MIN6 prolif, Granule exo inh, PfM18AAP inh, JMJD2C inh)
Cc1oc(-c2ccccc2Cl)nc1CSCC(=O)N1CCCC1	none
COc1ccc(-c2nn3c(-c4ccco4)nnc3s2)cc1OC	none
Cc1nc2ccc(C(=O)Nc3ccc(N(C)C)cc3)cc2s1	ALR inh 99 (no result: PfM18AAP inh)
COCC(=O)N(C)[C@H]1C[C@H]2c3[nH]c4c(-c5ccccc5)cccc4c3CCN2C(=O)[C@H]1[C@H](C)O	none (no result: ALR inh, MIN6 prolif, Granule exo inh, PfM18AAP inh, JMJD2C inh)
CN(C)c1ccc(/C=N/NC(=O)CCC(=O)NCc2ccccc2)cc1	ALR inh 87
CC(C)(C)c1ccc(-c2cn(C[C@H](Cc3ccccc3)n3c(=O)c4ccccc4n3Cc3ccccc3)nn2)cc1	none (no result: ALR inh, MIN6 prolif, Granule exo inh, PfM18AAP inh, JMJD2C inh)
C=CCNC(=S)Nc1sc2c(c1C(N)=O)CCCC2	ALR inh 98
Cc1ccn2c(Nc3ccccc3C)c(-c3cccnc3)nc2c1	ALR inh 96.9
COC(=O)C1=C(C)N(C)C(=NCC2CC2)NC1CCc1ccccc1 (configuration not stated)	none (no result: ALR inh, MIN6 prolif, Granule exo inh, PfM18AAP inh, JMJD2C inh)
O=C1CSC(=S)N1c1ccc(F)c(Cl)c1	PfM18AAP inh 28.3
N#Cc1ccc(NCC(=O)Nc2ccc3c(c2)OCCO3)cc1	none
Cc1ccc(CC(=O)Nc2cc(C)ccn2)cc1	none
O=C(O)CSC1CC(=O)N(c2ccc(Cl)c(Cl)c2)C1=O (configuration not stated)	ALR inh 98
COc1ccccc1-c1ccc2c(c1)[C@@H]1C[C@H]3[C@@H](CN1CC2)[C@H](C)ON3C	none (no result: ALR inh, MIN6 prolif, Granule exo inh, PfM18AAP inh, JMJD2C inh)
CN(Cc1ccccc1)C(=O)OCc1cn(Cc2ccc(Cl)cc2)nn1	none (no result: ALR inh, MIN6 prolif, Granule exo inh, PfM18AAP inh, JMJD2C inh)
CCOc1ccc(CN2CCCC(N3CCN(c4ccc(OC)cc4)CC3)C2)cc1 (configuration not stated)	none (no result: ALR inh)
O=C(CSc1nnc2ccccn12)c1ccc(Cl)cc1	ALR inh 85
CN(C)CCNC(=O)c1cccc(-c2cccc3nncn23)c1	none (no result: ALR inh, MIN6 prolif, PfM18AAP inh, JMJD2C inh)
CCc1nnc(N/N=C/c2cccs2)n1N	PfM18AAP inh 53
O=C(NC1CCCC1)C1CCCN(S(=O)(=O)c2cnc[nH]2)C1 (configuration not stated)	ALR inh 96.3
O=C(O)CC(SCC(=O)Nc1ccc(S(=O)(=O)N2CCCC2)cc1)C(=O)O (configuration not stated)	ALR inh 99.5
CC(=O)OCCCNc1cc(Sc2nc3ccccc3s2)c2nonc2c1[N+](=O)[O-]	Granule exo inh 68.8 (no result: SMARCA2 activ)
C=CCN(CC#Cc1ccccc1)Cc1ccc(OC)cc1OC	none (no result: ALR inh, MIN6 prolif, Granule exo inh, PfM18AAP inh, JMJD2C inh)
Cc1onc(-c2ccccc2Cl)c1C(=O)NC1CCS(=O)(=O)C1 (configuration not stated)	ALR inh 96
Cc1ccc(NC(=O)CSc2nc3nc(C)cc(C)c3c(=O)[nH]2)cc1	none
FC(F)(F)c1cnc(NNC(=S)Nc2ccccc2Cl)c(Cl)c1	ALR inh 96.7
C[C@H](CO)N1C[C@H](C)[C@@H](CN(C)C(=O)Nc2ccc(-c3cccs3)cc2)OCc2cn(nn2)CCCC1=O	none (no result: ALR inh, MIN6 prolif, Granule exo inh, PfM18AAP inh, JMJD2C inh)
Nn1c(SCC(=O)Nc2cccc(C(F)(F)F)c2)nncc1=O	ALR inh 97
Cn1c(SCC(=O)Nc2cccc(F)c2)nc2c(c1=O)SCC2	ALR inh 94
COc1ccc(-n2cnc3cc(N)ccc32)cc1	ALR inh 99
COc1ccc(N2CCN(C(=S)Nc3ccc(F)cc3)CC2)cc1	none
O=C(NCc1ccco1)C1CCCN(S(=O)(=O)c2ccccc2F)C1 (configuration not stated)	none (no result: ALR inh, MIN6 prolif, Granule exo inh, PfM18AAP inh, JMJD2C inh)
Cc1noc(C)c1S(=O)(=O)NCCN1CCN(c2ccccc2)CC1	ALR inh 86
O=C(NOCc1ccccc1)c1ccc([N+](=O)[O-])cc1	none (no result: PfM18AAP inh)
Cc1cc(Cl)cc(Cl)c1OCC(=O)NCc1ccco1	ALR inh 91.3
CC12CN3CC(C)(CN(C1)C3c1cc(Br)ccc1O)C2=O (configuration not stated)	none
Cc1cccc(Oc2ccc(N)cc2)c1	ALR inh 98.0
CCOc1ccc(CNC(=S)N/N=C\c2ccc([N+](=O)[O-])cc2)cc1	ALR inh 99

Screening data (PubChem)
